# Results taken from the supplement of paper PMC10849652.
# About 8,800 targets were measured; listed, in parts, are those with a hit and a random draw of the rest. About 0.5% of all pairs of compound and target were hits. A number with no mark means an inactive call.
# Experiments:
# Assay in all cases: log2 fold change, soluble protein after heating vs DMSO (PISA); higher = thermal stabilisation; K562 lysate, 10 uM; active = over 0.2 and 3.5 SD of the protein, either way, in both replicates (recomputed)
# [1] = compound: CS(=O)(=O)CCNCc1ccc(-c2ccc3ncnc(Nc4ccc(OCc5cccc(F)c5)c(Cl)c4)c3c2)o1 [lapatinib]
# Outline: (§1)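 Values give the log-two fold change in thermal stability against solvent controls, from duplicates. Crude K562 extract at 1 mg/mL protein, made by dounce homogenisation in PBS pH 7.4 with 1 mM MgCl2, was treated with 10 μM compound for 30 min. After 3 min heating across 48°C-58°C, aliquots were pooled, adjusted to 0.5% NP-40 at 4°C and centrifuged at 21,000xg for 90 min. The supernatant was measured by TMTpro 16plex LC-MS/MS with channel sums equalised.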
# [2] = compound: CS(=O)(=O)N1CCN(Cc2cc3nc(-c4cccc5[nH]ncc45)nc(N4CCOCC4)c3s2)CC1 [pictilisib]
# Outline: as §1
# [3] = compound: C[C@@H](Oc1cc(-c2cnn(C3CCNCC3)c2)cnc1N)c1c(Cl)ccc(F)c1Cl [crizotinib]
# Outline: as §1
# [4] = compound: C[C@H](C1=CC=C(C=C1)C(=O)NC2=C3C=CNC3=NC=C2)N
# Outline: as §1
# [5] = compound: C[C@H](Nc1ncnc2nc[nH]c12)c1cc2cccc(Cl)c2c(=O)n1-c1ccccc1 [duvelisib]
# Outline: as §1
# [6] = compound: Cc1cc(Nc2cc(CN3CCOCC3)c3nc(C)c(Cc4ccc(Cl)cc4F)n3n2)n[nH]1 [gandotinib]
# Outline: as §1
# [7] = compound: Cc1cc(Nc2cc(N3CCN(C)CC3)nc(Sc3ccc(NC(=O)C4CC4)cc3)n2)n[nH]1 [tozasertib]
# Outline: as §1
# [8] = compound: Cc1ccc(-n2nc(C(C)(C)C)cc2NC(=O)Nc2ccc(OCCN3CCOCC3)c3ccccc23)cc1 [doramapimod]
# Outline: as §1
# [9] = compound: Cc1ccc(NC(=O)c2ccc(CN3CC[C@H](N(C)C)C3)c(C(F)(F)F)c2)cc1Nc1nccc(-c2cncnc2)n1 [bafetinib]
# Outline: as §1
# [10] = compound: Cc1cccc(CC(=O)N2CCc3c2ccc(-c2cn(C)c4ncnc(N)c24)c3F)n1
# Outline: as §1
# [11] = compound: Cc1cn(-c2cc(NC(=O)c3ccc(C)c(Nc4nccc(-c5cccnc5)n4)c3)cc(C(F)(F)F)c2)cn1 [nilotinib]
# Outline: as §1
# [12] = compound: Cc1nc(Nc2n[nH]c3c2CN(C(=O)N[C@H](CN(C)C)c2ccccc2)C3(C)C)c2sccc2n1
# Outline: as §1
# [13] = compound: Cc1nc(Nc2ncc(C(=O)Nc3c(C)cccc3Cl)s2)cc(N2CCN(CCO)CC2)n1 [dasatinib]
# Outline: as §1
# [14] = compound: Cc1ncc(-c2ccnc(Nc3ccc(S(C)(=O)=O)cc3)n2)n1C(C)C
# Outline: as §1
# [15] = compound: Cn1cc(-c2ccc3c(c2)CCN3C(=O)Cc2cccc(C(F)(F)F)c2)c2c(N)ncnc21
# Outline: as §1
# [16] = compound: Cn1cc(CNCC2CCN(c3ncc(C(=O)NO)cn3)CC2)c2ccccc21 [quisinostat]
# Outline: as §1
# [17] = compound: Cn1cncc1[C@@](N)(c1ccc(Cl)cc1)c1ccc2c(c1)c(-c1cccc(Cl)c1)cc(=O)n2C [tipifarnib]
# Outline: as §1
# [18] = compound: NC(=O)Nc1cc(-c2cccc(F)c2)sc1C(=O)N[C@H]1CCCNC1
# Outline: as §1
# [19] = compound: NC(=O)c1cnc(N[C@@H]2CCCC[C@@H]2N)nc1Nc1cccc(-n2nccn2)c1
# Outline: as §1
# [20] = compound: NC1(c2ccc(-c3nc4ccn5c(=O)[nH]nc5c4cc3-c3ccccc3)cc2)CCC1
# Outline: as §1
# Chain of UniProt Q9H5X1 (Q9H5X1 whole entry, looked up): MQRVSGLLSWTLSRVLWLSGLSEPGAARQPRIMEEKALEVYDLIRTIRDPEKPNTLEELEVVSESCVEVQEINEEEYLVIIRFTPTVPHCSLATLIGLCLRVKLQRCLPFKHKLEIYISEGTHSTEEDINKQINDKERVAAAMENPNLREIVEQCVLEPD
# Chain of UniProt Q8WUH1 (Q8WUH1 whole entry, looked up): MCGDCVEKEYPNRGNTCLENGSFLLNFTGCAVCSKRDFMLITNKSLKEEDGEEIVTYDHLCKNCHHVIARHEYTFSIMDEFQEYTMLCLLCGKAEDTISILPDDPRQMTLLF
# Chain of UniProt Q8WWK9 (Q8WWK9 whole entry, looked up): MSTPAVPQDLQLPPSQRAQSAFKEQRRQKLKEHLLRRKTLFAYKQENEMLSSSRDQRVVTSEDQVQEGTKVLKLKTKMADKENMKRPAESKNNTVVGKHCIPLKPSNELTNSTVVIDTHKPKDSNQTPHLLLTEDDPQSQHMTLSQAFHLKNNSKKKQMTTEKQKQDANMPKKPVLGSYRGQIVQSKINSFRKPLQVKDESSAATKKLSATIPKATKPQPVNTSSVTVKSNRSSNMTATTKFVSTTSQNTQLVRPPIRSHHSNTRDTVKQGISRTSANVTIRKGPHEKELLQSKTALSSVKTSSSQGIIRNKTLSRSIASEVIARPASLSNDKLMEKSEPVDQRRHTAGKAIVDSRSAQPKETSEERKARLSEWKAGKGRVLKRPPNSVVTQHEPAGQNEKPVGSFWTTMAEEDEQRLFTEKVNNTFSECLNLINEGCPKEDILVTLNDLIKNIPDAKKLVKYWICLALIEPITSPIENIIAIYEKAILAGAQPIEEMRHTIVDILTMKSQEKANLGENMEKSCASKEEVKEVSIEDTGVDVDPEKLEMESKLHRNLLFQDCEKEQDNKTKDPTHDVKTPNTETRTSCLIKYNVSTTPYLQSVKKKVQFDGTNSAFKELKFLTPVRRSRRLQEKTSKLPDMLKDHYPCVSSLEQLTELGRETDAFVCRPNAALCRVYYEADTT
# Chain of UniProt Q9NSV4 (Q9NSV4 whole entry, looked up): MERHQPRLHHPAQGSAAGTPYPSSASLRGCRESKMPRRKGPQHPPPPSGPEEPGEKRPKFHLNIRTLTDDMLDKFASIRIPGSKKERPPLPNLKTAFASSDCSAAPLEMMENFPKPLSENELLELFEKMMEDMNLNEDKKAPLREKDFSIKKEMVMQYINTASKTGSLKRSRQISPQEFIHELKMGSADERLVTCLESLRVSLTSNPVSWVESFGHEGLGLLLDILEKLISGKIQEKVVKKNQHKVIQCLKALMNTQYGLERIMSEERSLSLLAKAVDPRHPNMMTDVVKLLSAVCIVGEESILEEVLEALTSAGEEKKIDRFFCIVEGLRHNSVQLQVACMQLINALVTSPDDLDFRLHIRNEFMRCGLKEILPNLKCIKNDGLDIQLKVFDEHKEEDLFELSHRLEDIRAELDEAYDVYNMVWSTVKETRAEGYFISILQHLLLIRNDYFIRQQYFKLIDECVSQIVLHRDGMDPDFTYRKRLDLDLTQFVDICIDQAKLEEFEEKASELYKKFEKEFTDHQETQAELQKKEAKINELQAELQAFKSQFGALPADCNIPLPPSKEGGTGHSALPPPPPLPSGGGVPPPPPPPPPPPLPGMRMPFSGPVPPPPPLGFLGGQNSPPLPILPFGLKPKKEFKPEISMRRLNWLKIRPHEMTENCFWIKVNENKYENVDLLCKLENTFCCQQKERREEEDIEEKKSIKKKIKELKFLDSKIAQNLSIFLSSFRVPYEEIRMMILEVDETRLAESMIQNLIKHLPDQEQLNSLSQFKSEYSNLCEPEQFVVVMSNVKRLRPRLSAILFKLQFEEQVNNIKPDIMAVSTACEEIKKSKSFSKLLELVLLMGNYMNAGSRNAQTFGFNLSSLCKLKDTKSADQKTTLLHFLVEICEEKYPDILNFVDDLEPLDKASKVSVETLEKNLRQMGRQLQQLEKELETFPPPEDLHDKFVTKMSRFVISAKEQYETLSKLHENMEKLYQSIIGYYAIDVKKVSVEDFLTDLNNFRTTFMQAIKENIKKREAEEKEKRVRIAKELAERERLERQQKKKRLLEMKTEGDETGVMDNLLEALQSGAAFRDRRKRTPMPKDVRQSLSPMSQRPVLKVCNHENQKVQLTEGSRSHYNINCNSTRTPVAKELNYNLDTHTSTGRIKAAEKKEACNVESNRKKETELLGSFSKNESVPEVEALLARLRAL
# Chain of UniProt Q14746 (Q14746 whole entry, looked up): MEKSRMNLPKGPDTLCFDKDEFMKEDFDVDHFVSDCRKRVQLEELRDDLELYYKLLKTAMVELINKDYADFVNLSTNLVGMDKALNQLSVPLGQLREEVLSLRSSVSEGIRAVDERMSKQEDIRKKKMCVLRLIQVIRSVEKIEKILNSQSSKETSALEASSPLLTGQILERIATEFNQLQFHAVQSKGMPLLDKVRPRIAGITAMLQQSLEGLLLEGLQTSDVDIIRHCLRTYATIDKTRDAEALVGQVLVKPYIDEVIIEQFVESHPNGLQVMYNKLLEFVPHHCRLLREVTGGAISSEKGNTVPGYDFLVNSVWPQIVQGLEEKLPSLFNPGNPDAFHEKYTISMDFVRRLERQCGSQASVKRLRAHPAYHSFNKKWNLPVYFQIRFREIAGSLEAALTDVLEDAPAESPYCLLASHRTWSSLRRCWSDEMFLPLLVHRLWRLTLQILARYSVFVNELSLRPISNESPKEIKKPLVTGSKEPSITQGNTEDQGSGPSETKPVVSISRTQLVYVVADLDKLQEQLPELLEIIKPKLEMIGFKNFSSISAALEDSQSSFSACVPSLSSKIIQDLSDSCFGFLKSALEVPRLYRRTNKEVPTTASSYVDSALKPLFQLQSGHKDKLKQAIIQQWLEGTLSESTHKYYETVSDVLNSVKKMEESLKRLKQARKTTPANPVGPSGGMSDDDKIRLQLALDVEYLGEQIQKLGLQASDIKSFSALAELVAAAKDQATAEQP
# Chain of UniProt Q9UPY3 (Q9UPY3 whole entry, looked up): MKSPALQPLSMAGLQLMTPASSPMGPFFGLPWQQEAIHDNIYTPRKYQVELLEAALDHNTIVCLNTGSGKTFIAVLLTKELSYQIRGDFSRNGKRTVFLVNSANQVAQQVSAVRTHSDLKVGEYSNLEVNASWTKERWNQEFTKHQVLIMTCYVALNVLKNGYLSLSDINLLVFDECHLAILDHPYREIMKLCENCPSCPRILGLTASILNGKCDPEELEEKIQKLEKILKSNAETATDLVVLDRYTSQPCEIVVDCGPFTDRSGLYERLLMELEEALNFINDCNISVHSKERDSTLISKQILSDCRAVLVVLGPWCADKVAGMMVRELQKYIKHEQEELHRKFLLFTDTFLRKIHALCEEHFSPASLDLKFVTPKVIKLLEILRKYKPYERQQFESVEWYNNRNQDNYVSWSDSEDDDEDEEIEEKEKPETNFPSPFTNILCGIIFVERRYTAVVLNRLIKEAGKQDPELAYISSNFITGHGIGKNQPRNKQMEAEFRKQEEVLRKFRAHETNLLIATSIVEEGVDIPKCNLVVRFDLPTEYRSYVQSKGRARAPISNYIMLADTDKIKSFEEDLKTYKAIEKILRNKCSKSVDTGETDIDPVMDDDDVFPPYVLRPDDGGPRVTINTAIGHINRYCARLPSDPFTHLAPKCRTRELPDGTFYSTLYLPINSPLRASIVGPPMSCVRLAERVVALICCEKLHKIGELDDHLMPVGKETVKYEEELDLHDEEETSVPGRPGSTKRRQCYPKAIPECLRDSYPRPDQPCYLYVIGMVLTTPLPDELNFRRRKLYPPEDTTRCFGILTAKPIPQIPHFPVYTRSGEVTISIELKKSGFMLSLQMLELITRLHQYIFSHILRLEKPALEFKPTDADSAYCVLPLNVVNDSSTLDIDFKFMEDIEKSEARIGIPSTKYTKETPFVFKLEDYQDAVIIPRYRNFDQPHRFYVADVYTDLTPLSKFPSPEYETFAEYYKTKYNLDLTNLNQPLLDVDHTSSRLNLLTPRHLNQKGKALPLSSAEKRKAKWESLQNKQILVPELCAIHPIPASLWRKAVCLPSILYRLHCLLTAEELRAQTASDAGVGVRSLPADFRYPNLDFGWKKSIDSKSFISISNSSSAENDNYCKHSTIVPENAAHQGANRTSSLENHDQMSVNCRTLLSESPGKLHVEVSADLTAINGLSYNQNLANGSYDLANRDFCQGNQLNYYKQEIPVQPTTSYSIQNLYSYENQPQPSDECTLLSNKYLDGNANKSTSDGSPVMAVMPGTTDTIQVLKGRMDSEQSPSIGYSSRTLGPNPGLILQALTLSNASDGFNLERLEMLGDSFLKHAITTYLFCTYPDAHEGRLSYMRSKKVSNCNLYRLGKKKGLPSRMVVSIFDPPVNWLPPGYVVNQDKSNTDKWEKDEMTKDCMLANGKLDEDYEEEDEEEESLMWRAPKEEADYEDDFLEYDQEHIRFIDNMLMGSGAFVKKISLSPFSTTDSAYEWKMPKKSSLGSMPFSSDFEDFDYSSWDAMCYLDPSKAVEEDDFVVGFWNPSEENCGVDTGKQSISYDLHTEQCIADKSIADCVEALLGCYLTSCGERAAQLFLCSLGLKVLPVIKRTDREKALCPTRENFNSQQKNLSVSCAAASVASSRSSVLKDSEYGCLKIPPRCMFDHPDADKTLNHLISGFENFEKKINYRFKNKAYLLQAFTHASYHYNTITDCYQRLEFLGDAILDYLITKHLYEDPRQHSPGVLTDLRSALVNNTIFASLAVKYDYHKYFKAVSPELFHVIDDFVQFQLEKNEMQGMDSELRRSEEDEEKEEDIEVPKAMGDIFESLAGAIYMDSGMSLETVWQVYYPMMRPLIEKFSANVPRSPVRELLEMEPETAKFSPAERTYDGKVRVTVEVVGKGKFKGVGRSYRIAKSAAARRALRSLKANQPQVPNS
# Chain of UniProt Q5RI15 (Q5RI15 whole entry, looked up): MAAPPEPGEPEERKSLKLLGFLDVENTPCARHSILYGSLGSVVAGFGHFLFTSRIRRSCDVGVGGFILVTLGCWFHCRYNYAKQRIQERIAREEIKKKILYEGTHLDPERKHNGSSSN
Target,log2 fold change [1],log2 fold change [2],log2 fold change [3],log2 fold change [4],log2 fold change [5],log2 fold change [6],log2 fold change [7],log2 fold change [8],log2 fold change [9],log2 fold change [10],log2 fold change [11],log2 fold change [12],log2 fold change [13],log2 fold change [14],log2 fold change [15],log2 fold change [16],log2 fold change [17],log2 fold change [18],log2 fold change [19],log2 fold change [20]
DIAPH3 (UniProt Q9NSV4),0.068,0.005,0.003,0.039,-0.043,-0.102,-0.017,0.036,-0.075,0.135,-0.019,0.019,-0.167,-0.021,0.029,-0.093,-0.041,0.057,0.077,0.019
DICER1 (UniProt Q9UPY3),-0.02,-0.071,-0.075,-0.075,-0.05,0.02,0.035,0.039,-0.11,0.084,0.014,-0.014,-0.005,0.045,-0.03,-0.072,0,0.051,0.045,-0.068
DDB2 (UniProt Q92466),-0.03,-0.025,-0.025,-0.01,0.014,0.046,-0.026,0.05,0.023,0.008,-0.027,-0.024,-0.033,-0.044,0.02,0.028,0.026,0.021,0.006,-0.003
CHURC1 isoform 2 (UniProt Q8WUH1),0.012,0.043,-0.047,0.026,0.049,-0.014,-0.032,-0.01,-0.019,-0.001,0.055,-0.029,0.016,-0.09,-0.001,-0.074,0.027,0.018,-0.041,-0.083
COX20 isoform 2 (UniProt Q5RI15),0.016,0.186,0.054,0.455 (active),-0.007,-0.144,-0.053,-0.036,0.144,-0.273,0.051,-0.023,0.07,-0.024,0.013,-0.017,0.117,-0.026,-0.058,-0.03
COG2 (UniProt Q14746),-0.009,-0.03,-0.041,-0.025,0.025,-0.118,0.012,0.009,-0.027,0.02,0.024,0.008,-0.024,0.096,-0.002,-0.029,-0.06,0.055,0.001,0.009
CKAP2 (UniProt Q8WWK9),-0.004,-0.02,-0.027,0.064,0.016,0.016,0.034,-0.001,0.019,-0.009,0.075,0.07,0.004,0.036,-0.014,-0.098,-0.053,-0.015,-0.049,-0.023
CIAO2A (UniProt Q9H5X1),0.007,-0.058,-0.014,0.181,-0.01,0,0.042,0.11,-0.015,-0.276 (active),-0.018,0.033,-0.037,-0.074,0.011,0.011,-0.067,-0.004,-0.027,-0.038
CTPS1 (UniProt P17812),-0.007,-0.015,-0.044,0.004,-0.003,-0.052,-0.004,0.005,0.078,0.015,0.009,-0.005,-0.058,0.011,0.026,-0.019,-0.015,0.028,0.002,-0.004
CLIP1 isoform 2 (UniProt P30622),0.066,,0.018,-0.103,-0.053,0.135,0.047,0,0.031,0,0.055,-0.04,0.049,-0.073,-0.01,-0.049,0.015,-0.015,0.029,-0.059
DNAH5 (UniProt Q8TE73),0.043,-0.005,,-0.422 (active),-0.051,0.181,,,-0.047,0.175,-0.029,-0.036,-0.072,-0.013,-0.156,,-0.128,,-0.073,-0.049
